According to PubChem BioAssay (NCATS):
“And” between values parts separate entries of the source, which are not always exact repeats. Identical values can stand only once. Inconclusive results are not listed. A call without a number means that no potency is given here. The source made the active and inactive calls. The call rests on the fitted dose curve; in most records, active means well fitted curve in the direction sought with a large enough effect; inconclusive means small, poorly fitted or top-dose-only effect, or another doubt; inactive means no such curve, though single readings can be large; an effect the other way counts as inactive or inconclusive.

Legend:
[1] = qHTS Assay for Identifying Gametocytocidal Compounds (AID 743244);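 further: actives lower the fluorescent signal which means gametocytes are killed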; settings: P. falciparum 3D7 stage III-V gametocytes, alamarBlue, 72 h; max response: active compounds read low
Method in brief: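 Stage III-V P. falciparum 3D7 gametocytes, 20,000 per well, were exposed to compounds for 72 h at 37C, 5% CO2. AlamarBlue was then added for 24 h and viability was read as fluorescence at Ex 525/Em 598 nm.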

[2] = qHTS assay for measurement of the activity of small molecule inhibitors on Zika virus induced Caspase-3 activity in human iPSC derived neural progenitor cells (hNPCs) (AID 1224857); further: nearly all actives have a fitted effect of over 65% in size
Method in brief: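 Human iPSC-derived neural progenitor cells pretreated 1 hr with compounds, then infected with Zika virus (2 FFU/cell) for 6 hours at 37 C. Caspase-3/7 measured by Caspase-Glo luminescence; % inhibition calculated from induction scaled to uninfected (0%) and infected (100%) wells.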

SMILES | max response [1] | Potency [2]
Nc1ccc(C(=O)NCC(=O)O)cc1 | 6.7% (inactive) | inactive
CCc1nn(CCCN2CCN(c3cccc(Cl)c3)CC2)c(=O)n1CCOc1ccccc1 | -8.53% (inactive) and -14% (inactive) | inactive
O=S(c1cc(Cl)cc(Cl)c1O)c1cc(Cl)cc(Cl)c1O | 11.4% (inactive) | inactive
COc1cc(O)c(C(=O)c2ccccc2)cc1S(=O)(=O)O | -9.98% (inactive) | inactive
COc1ccc(/C=N/NC(=O)c2ccncc2)cc1OC | -3.84% (inactive) | inactive
CC(=O)Oc1ccc(C)cc1 | -2.81% (inactive) | inactive
O=C(O)C(Cc1cc(I)c(O)c(I)c1)c1ccccc1 (stereo unspecified) | -2.86% (inactive) | inactive
CC[C@]12CCCN3CCc4c(n(c5ccccc45)C(=O)C1)[C@@H]32 | 3.35% (inactive) | inactive
